Drawing on PubChem BioAssay (NCATS), this text covers Potency and outcome for 24 molecules.

“And” between values parts separate entries of the source, which are not always exact repeats. Equal entries are not always repeated. Results filed as inconclusive are left out. Some structures have more than one record in an assay (separate samples or runs), and their calls can disagree. The source made the active and inactive calls. Calls come from the whole dose curve; as a rule, active = well fitted curve in the direction sought with a large enough effect; inconclusive = small, poorly fitted or top-dose-only effect, or another doubt; inactive = no such curve, though single readings can be large; an effect the other way counts as inactive or inconclusive. Where a SMILES comes first, the peptide text is derived from it.

Test [1] in a line: P-glycoprotein substrates identified in KB-3-1 adenocarcinoma cell line, qHTS therapeutic library screen (AID 1346986). Note: nearly all actives have a fitted effect of over 60% in size.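 Note: potency is the fitted concentration of half-maximal effect; potency is for cytotoxicity meaning loss of cell viability.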 Put shortly:
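Counter-screen: cherry-picked hits retested in the KB pair and in HEK-293 pcDNA/MDR-19 cells ± tariquidar. Primary screen used 72 h CellTiter-Glo viability in KB-3-1 and KB-8-5-11.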
A general note: qHTS replaces the single test concentration by a dilution series.

Test [2] can be described thus: P-glycoprotein substrates identified in KB-8-5-11 adenocarcinoma cell line, qHTS therapeutic library screen (AID 1346987). Note: nearly all actives have a fitted effect of over 65% in size. Note: potency is the fitted concentration of half-maximal effect. Put shortly:
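P-gp-mediated resistance screen: KB-8-5-11 cells treated 72 h with compounds in dose-response. CellTiter-Glo viability.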

A short description of test [3]: Confirmatory screen GU Rhodamine qHTS for Zika virus inhibitors qHTS (AID 1347157). Note: potency is the fitted concentration of half-maximal effect; nearly all actives have a fitted effect of over 70% in size. The essentials:
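A qHTS format was used, with compound concentrations ranging up to 114 microM. Each compound was preincubated with 25 nM NS2B-NS3 protease, and the substrate was then added at 1.5 microM. Curves were fitted with a 4-parameter Hill model.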

For test [4], the system named is Zika virus NS2B-NS3 protease (unlinked complex). Nature of the test: Primary screen GU Rhodamine qHTS for Zika virus inhibitors: Unlinked NS2B-NS3 protease assay (AID 1347159). Note: nearly all actives have a fitted effect of over 60% in size. Note: potency is the fitted concentration of half-maximal effect. The essentials: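 Percent inhibition derives from the 15-min fluorescence change (ex 480, em 540 nm), normalized to no-enzyme and no-inhibitor wells. Reactions contained 25 nM NS2B-NS3 complex and 1.5 microM substrate in 10 mM Tris-HCl pH 8.0.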

A short description of test [5]: Confirmatory screen NINDS Rhodamine qHTS for Zika virus inhibitors (AID 1347161). Note: potency is the fitted concentration of half-maximal effect; nearly all actives have a fitted effect of over 60% in size. Put shortly: (§1)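 In 10 mM Tris-HCl pH 8.0 containing 0.01% Tween 20, linked NS2B-NS3 protease (25 nM final) is exposed to test compounds for 15 min. Cleavage of 1.5 microM Rhodamine110 substrate is tracked by fluorescence over 15 min.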
In test [6] the test system is Zika virus NS2B-NS3 protease (linked construct). The test is described as follows: Primary screen NINDS Rhodamine qHTS for Zika virus inhibitors (AID 1347160). Note: nearly all actives have a fitted effect of over 55% in size. Note: potency is the fitted concentration of half-maximal effect. Put shortly: as §1
Test [7] can be described thus: Vero cells viability qHTS for Zika virus inhibitors (AID 1347167). The essentials: (§2)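 Compounds were tested in concentration series on cells grown in DMEM containing 4% FBS. After 24 to 48 hours, cellular ATP was measured by luminescence with CellTiter Glo.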
Test [8] is described as follows: HepG2 cells viability qHTS for Zika virus inhibitors (AID 1347168). Put shortly: as §2
Test [9] relates to Zika virus NS2B-NS3 protease (linked). Nature of the test: 384 well plate NINDS AMC confirmatory qHTS for Zika virus inhibitors (AID 1347163). Note: potency is the fitted concentration of half-maximal effect; nearly all actives have a fitted effect of over 50% in size. Put shortly: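 Linked protease 5/30/60 nM final; cpds up to 1 mM final, ~15 min preinc. Substrate Ac-VKTGKR-AMC 30 microM final. RT, dark, 25 min; FI ex 355/em 460; normalized to no-enzyme/no-inhibitor ctrls.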

Regarding `COc1cc(CCCO)ccc1O[C@@H]1O[C@H](CO)[C@@H](O)[C@H](O)[C@H]1O`, the Potency entry in test [1], in test [2] and in [4] was “inactive” throughout. Further, the Potency in test [3] and in test [5] was 34.3 µM (active) in each case.
Take `Cc1c(F)cc(C(=O)NC2CC2)cc1-c1ccc(C(=O)NCC(C)(C)C)cn1`: the Potency in test [1] is 0.92 µM (active); in test [2], “inactive and 1.03 µM (active)”. The Potency result in test [4] and in test [6] was “inactive” in each case.
In the case of `O=C(NCC(=O)N1CCCC1)Nc1ccc2ccccc2c1`, the Potency result in test [1], in [2], in [4] and in [6] was “inactive” throughout.
As for `CC(=O)OC12CC(C)C(O)C1/C=C(/COC1OC(CO)C(O)C(O)C1O)CCC1C(/C=C(\C)C2=O)C1(C)C` (stereo unspecified), the Potency result in [1], in test [2], in test [4] and in [6] was “inactive” in each case.
As to `CC(C)=CCc1cc(O[C@@H]2O[C@H](CO[C@@H]3OC[C@](O)(CO)[C@H]3O)[C@@H](O)[C@H](O)[C@H]2O)ccc1O`, the Potency result in test [1], in test [2] and in test [4] was “inactive” in each case.
With `CC(C)C1NC(=O)CNC(=O)C2CCCN2C(=O)C(Cc2c[nH]c3ccccc23)NC(=O)CNC(=O)C(Cc2ccc(O)cc2)NC(=O)CNC1=O` (stereo unspecified) (cyclo(GVGYGWP); configuration not given here), the Potency entry in test [1], in [2], in test [4] and in test [6] was “inactive” throughout.
For `CC1(C)CCC2(C(=O)O)C(O)CC3(C)C(=CCC4C5(C)CCC(OC6OC(CO)C(O)C(O)C6OC6OC(CO)C(O)C(O)C6OC6OCC(O)(CO)C6O)C(C)(C)C5CCC43C)C2C1` (stereo unspecified), the outcome in test [1] and in test [2] was “inactive [at 9.29 µM]” throughout. For the same molecule, the Potency entry in test [4] and in [6] was “inactive” throughout.
Regarding `COc1cc(O[C@@H]2O[C@H](CO[C@H]3OC[C@](O)(CO)[C@H]3O)[C@@H](O)[C@H](O)[C@H]2O)cc(OC)c1O`, the Potency entry in test [1], in test [2], in test [4] and in test [6] was “inactive” each time.
For the molecule `CC(C)C1CCC(C(=O)N[C@@H](Cc2ccccc2)C(=O)O)CC1` (stereo partly specified), the Potency result in [1] and in test [2] was “inactive” throughout. Also, in [4], the Potency was 31.6 µM (active).
With `CC1=CC(=O)CC(C)(C)[C@@]1(O)/C=C/C(C)O[C@@H]1O[C@H](CO)[C@@H](O)[C@H](O)[C@H]1O` (stereo partly specified), the Potency result in [1], in test [2], in test [4] and in test [6] was “inactive” throughout.
For `COC(=O)C1=CO[C@@H](O[C@@H]2O[C@H](CO)[C@@H](O)[C@H](O)[C@H]2O)[C@H]2[C@@H]1[C@H](O)C[C@]2(C)O`, the Potency entry in test [1], in [2], in [4] and in [6] was “inactive” each time.
Take `CSCC1OC(n2cnc3c(N)ncnc32)C(O)C1O` (stereo unspecified): the Potency entry in test [1], in test [2], in test [4] and in test [6] was “inactive” each time.
Regarding `Nc1ncnc2c1C(=O)N(c1ccc(C3CCC(CC(=O)O)CC3)cc1)CCO2` (stereo unspecified), the Potency result in test [1], in test [2], in [4] and in test [6] was “inactive” in each case.
With `C/C=C/C=C/C=C/C(=O)N(C)C(C(=O)NC(C)C(=O)N1CCCC1C(N)=O)C(C)C` (stereo unspecified), the Potency entry in test [1], in test [2], in test [4] and in [6] was “inactive” in each case.
Consider `O=C(/C=C/c1ccc(O)cc1)OC[C@H]1O[C@@H](O/C(=C\c2ccccc2)C(=O)O)[C@H](O)[C@@H](O)[C@@H]1O`, for which the Potency result in test [1], in test [2], in test [4] and in test [6] was “inactive” each time.
For the molecule `CSC(=O)OCC1=C[C@@H]2OC(=O)C3=CO[C@@H](O[C@@H]4O[C@H](CO)[C@@H](O)[C@H](O)[C@H]4O)[C@H]1[C@@H]32`, the Potency entry in [1], in test [2], in test [4] and in [6] was “inactive” in each case.
Take `C[C@@H]1[C@H](O)[C@@H]2OC(=O)C3=C2[C@H](CCC3)[C@@]12C[C@@H](c1ccoc1)OC2=O`: the Potency entry in test [1], in [2], in [4] and in [6] was “inactive” throughout.
As for `CC1=C(C(=O)OC2OC(COC3OC(CO)C(O)C(O)C3O)C(O)C(O)C2O)C(C)(C)CCC1` (stereo unspecified), the Potency result in test [1], in [2], in test [4] and in test [6] was “inactive” in each case.
For `C[C@@]1(O)[C@H](O)[C@@H](CO)O[C@H]1n1cnc2c(=O)[nH]c(N)nc21`, the Potency entry in test [1], in test [2] and in [4] was “inactive” each time.
`O=C(O)[C@H](Cc1ccccc1)Oc1ccc(-c2ccccc2)cc1`: the Potency entry in [1] and in test [2] was “inactive” in each case. The Potency in test [4] is 35.5 µM (active).
Take `CC(=O)OC12CC(C)C(OC(=O)c3ccccc3)C1/C=C(/C)C(OC(=O)c1ccccc1)CC(=O)C(C)(C)/C=C/C(C)C2=O` (stereo unspecified): the Potency result in [1] and in [2] was “inactive” in each case. The Potency in test [3] was 4.64 µM (active); in test [4], 6.31 µM (active); in test [6] it was 7.08 µM (active); in test [5], 3.68 µM (active). Besides, the result in test [7] and in test [8] was inactive.
With `NC[C@H]1CCC[C@@H](CNC(=O)[C@@H](Cc2c[nH]c3ccccc23)NC(=O)N2CCC3(C=Cc4ccccc43)CC2)C1`, the Potency entry in test [1], in test [2], in test [4] and in test [6] was “inactive” each time.
`COC(=O)C1=COC(O[C@@H]2O[C@H](COC(=O)/C=C/c3ccc(O)cc3)[C@@H](O)[C@H](O)[C@H]2O)C2C(CO)=CCC12` (stereo partly specified): the Potency entry in [1], in test [2], in [4] and in [6] was “inactive” each time.
As to `CC(C)CC(c1c(O)c(C=O)c(O)c(C=O)c1O)C1CCC(C)(O)C2CC(C(C)(C)O)CCC12C` (stereo unspecified), the Potency result in test [1] and in test [2] was “inactive” in each case. The Potency was 3.41 µM (active) in test [3], 5.01 µM (active) in test [6], 3.41 µM (active) in [5] and 50.1 µM (active) in [9]. Further, the call in test [7] and in test [8] was inactive.
